Measurements as given in PubChem BioAssay (EPA / NIEHS).
Calls of active or inactive are those of the source. How the source made its calls: active means hit-call score of the fitted dose curve at least 0.9, where 1 is the maximum; inactive means score below 0.9.

Columns and labels:
[1] = read-out: catalase (CAT), CAT (gene 847); test: LTEA_HepaRG_CAT: Life Technologies and Expression Analysis (LTEA) Assay for catalase (CAT) using HepaRG (AID 2283452); conditions: mRNA level, 48 h; actives raise or lower the signal;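 on AC50: TaqMan qRT-PCR signal normalized to ACTB GAPDH and POLR2A housekeeping genes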
Outline: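 Expression of CAT was quantified by TaqMan qRT-PCR with ACTB/GAPDH/POLR2A normalization after 48 h chemical exposure of HepaRG. Eight-point half-log series, top 100 uM, in 0.5% DMSO; gain or loss fitted against vehicle.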

[2] = read-out: flavin-containing dimethylaniline monooxygenases 3 (FMO3), FMO3 (gene 2328); test: LTEA_HepaRG_FMO3: Life Technologies and Expression Analysis (LTEA) Assay for flavin-containing dimethylaniline monooxygenases 3 (FMO3) using HepaRG (AID 2283453); conditions: mRNA level, 48 h; actives raise or lower the signal
Outline: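 Eight-point concentration-response in serum-free HepaRG cultures (top 100 uM, 0.5% DMSO, 48 h). Read-out: FMO3 mRNA level normalized to three endogenous control genes, fitted bidirectionally versus vehicle.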

[3] = read-out: Cytochrome P450 (CYP1A1), CYP1A1 (gene 1543); test: LTEA_HepaRG_CYP1A1: Life Technologies and Expression Analysis (LTEA) Assay for Cytochrome P450 (CYP1A1) using HepaRG (AID 2283454); conditions: mRNA level, 48 h; actives raise or lower the signal
Outline: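 Differentiated human HepaRG cells, after 48 h plating, exposed in duplicate for 48 h in serum-free induction medium to 8 half-log concentrations up to 100 uM in 0.5% DMSO. CYP1A1 mRNA by qRT-PCR, normalized to ACTB/GAPDH/POLR2A; bidirectional fit versus DMSO.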

[4] = read-out: CFLAR gene, CFLAR (gene 8837); test: LTEA_HepaRG_CFLAR: Life Technologies and Expression Analysis (LTEA) Assay for CFLAR gene using HepaRG (AID 2283455); conditions: mRNA level, 48 h; actives raise or lower the signal
Outline: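 Transcript level by qRT-PCR (normalized to ACTB, GAPDH and POLR2A) after 48 h chemical exposure of HepaRG cells, top concentration 100 uM with half-log steps, 0.5% DMSO vehicle, duplicates; fitted bidirectionally against DMSO baseline.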

[5] = read-out: Forkhead box O1 (FOXO1), FOXO1 (gene 2308); test: LTEA_HepaRG_FOXO1: Life Technologies and Expression Analysis (LTEA) Assay for Forkhead box O1 (FOXO1) using HepaRG (AID 2283456); conditions: mRNA level, 48 h; actives raise or lower the signal
Outline: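 FOXO1 transcript quantified by qRT-PCR after 48 h chemical exposure (top 100 uM, half-log steps, 0.5% DMSO) of HepaRG cells, housekeeping-normalized (ACTB/GAPDH/POLR2A). Changes fitted in both directions relative to vehicle.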

[6] = read-out: growth arrest and DNA damage 45 (GADD45A), GADD45A (gene 1647); test: LTEA_HepaRG_GADD45A: Life Technologies and Expression Analysis (LTEA) Assay for growth arrest and DNA damage 45 (GADD45A) using HepaRG (AID 2283458); conditions: mRNA level, 48 h; actives raise or lower the signal
Outline: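 Eight-point concentration-response in HepaRG cells: 48 h chemical exposure, 0.5% DMSO vehicle, top dose 100 uM. Normalized qRT-PCR mRNA readout with bidirectional fitting relative to DMSO.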

[7] = read-out: Forkhead box O3 (FOXO3), FOXO3 (gene 2309); test: LTEA_HepaRG_FOXO3: Life Technologies and Expression Analysis (LTEA) Assay for Forkhead box O3 (FOXO3) using HepaRG (AID 2283459); conditions: mRNA level, 48 h; actives raise or lower the signal
Outline: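 FOXO3 transcript measured by qRT-PCR (normalized to ACTB, GAPDH, POLR2A) after 48 h exposure of HepaRG cells in serum-free induction medium. Duplicates, eight half-log concentrations up to 100 uM, 0.5% DMSO; gain or loss fitted against DMSO.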

[8] = read-out: ABC Transporter (ABCB1), ABCB1 (gene 5243); test: LTEA_HepaRG_ABCB1: Life Technologies and Expression Analysis (LTEA) Assay for ABC Transporter (ABCB1) using HepaRG (AID 2283460); conditions: mRNA level, 48 h; actives raise or lower the signal
Outline: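 ABCB1 transcript level measured by TaqMan qRT-PCR against three housekeeping genes after 48 h chemical exposure of differentiated HepaRG cells. Top concentration 100 uM, half-log steps, eight points, 0.5% DMSO vehicle; bidirectional fit relative to DMSO.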

[9] = read-out: growth arrest and DNA damage 45 (GADD45B), GADD45B (gene 4616); test: LTEA_HepaRG_GADD45B: Life Technologies and Expression Analysis (LTEA) Assay for growth arrest and DNA damage 45 (GADD45B) using HepaRG (AID 2283461); conditions: mRNA level, 48 h; actives raise or lower the signal
Outline: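 Differentiated human HepaRG cells in serum-free induction medium exposed 48 h in duplicate to eight concentrations, top 100 uM, half-log steps, 0.5% DMSO. GADD45B mRNA by TaqMan qRT-PCR, normalized to ACTB, GAPDH, POLR2A; bidirectional fit versus DMSO.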

[10] = read-out: ABC Transporter (ABCC3), ABCC3 (gene 8714); test: LTEA_HepaRG_ABCC3: Life Technologies and Expression Analysis (LTEA) Assay for ABC Transporter (ABCC3) using HepaRG (AID 2283462); conditions: mRNA level, 48 h; actives raise or lower the signal
Outline: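 Differentiated human HepaRG cells exposed 48 h in serum-free induction medium, 0.5% DMSO vehicle, 8-point half-log series to 100 uM in duplicate. ABCC3 mRNA by qRT-PCR, normalised to ACTB, GAPDH, POLR2A; bidirectional fit vs DMSO.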

[11] = read-out: ABC Transporter (ABCB11), ABCB11 (gene 8647); test: LTEA_HepaRG_ABCB11: Life Technologies and Expression Analysis (LTEA) Assay for ABC Transporter (ABCB11) using HepaRG (AID 2283463); conditions: mRNA level, 48 h; actives raise or lower the signal
Outline: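 ABCB11 transcript levels quantified by TaqMan qRT-PCR against three housekeeping genes after 48 h chemical exposure of HepaRG cultures. Concentrations up to 100 uM in half-log steps, 0.5% DMSO vehicle; both induction and suppression scored.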

[12] = read-out: ABC Transporter (ABCC2), ABCC2 (gene 1244); test: LTEA_HepaRG_ABCC2: Life Technologies and Expression Analysis (LTEA) Assay for ABC Transporter (ABCC2) using HepaRG (AID 2283464); conditions: mRNA level, 48 h; actives raise or lower the signal
Outline: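 Differentiated HepaRG cells in serum-free induction medium exposed 48 h to eight half-log concentrations up to 100 uM, 0.5% DMSO, in duplicate. ABCC2 mRNA measured by qRT-PCR (TaqMan, Fluidigm), normalized to ACTB, GAPDH and POLR2A. Fitted in both directions against DMSO.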

[13] = read-out: Broad substrate specificity ATP-binding cassette transporter ABCG2 (Homo sapiens) (UniProt Q9UNQ0); test: LTEA_HepaRG_ABCG2: Life Technologies and Expression Analysis (LTEA) Assay for ABC Transporter (ABCG2) using HepaRG (AID 2283465); conditions: mRNA level, 48 h; actives raise or lower the signal
Outline: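 ABCG2 transcript was quantified by TaqMan qRT-PCR against three housekeeping genes in HepaRG cells. Cells were treated in duplicate for 48 h across an 8-point half-log series up to 100 uM, with 0.5% DMSO vehicle. Gain or loss versus DMSO was fit.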

[14] = read-out: ATP-citrate lyase (ACLY), ACLY (gene 47); test: LTEA_HepaRG_ACLY: Life Technologies and Expression Analysis (LTEA) Assay for ATP-citrate lyase (ACLY) using HepaRG (AID 2283466); conditions: mRNA level, 48 h; actives raise or lower the signal
Outline: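 ACLY mRNA quantified by qRT-PCR on Fluidigm arrays against three housekeeping genes, after 48 h chemical treatment of HepaRG cells (top concentration 100 uM, half-log steps, 0.5% DMSO vehicle). Up- or down-regulation fitted relative to DMSO.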

[15] = read-out: Peroxisomal acyl-coenzyme A oxidase 1 (ACOX1) gene, ACOX1 (gene 51); test: LTEA_HepaRG_ACOX1: Life Technologies and Expression Analysis (LTEA) Assay for Peroxisomal acyl-coenzyme A oxidase 1 (ACOX1) gene using HepaRG (AID 2283467); conditions: mRNA level, 48 h; actives raise or lower the signal
Outline: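 ACOX1 transcript levels were quantified by TaqMan qRT-PCR against three housekeeping genes after 48 h chemical exposure of differentiated human HepaRG cells. Exposure used eight half-log steps topping at 100 uM, 0.5% DMSO vehicle, in duplicate. Bidirectional curve fits were made relative to DMSO.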

[16] = read-out: Alkaline Phosphatase, Placental (ALPP) gene, ALPP (gene 250); test: LTEA_HepaRG_ALPP: Life Technologies and Expression Analysis (LTEA) Assay for Alkaline Phosphatase, Placental (ALPP) gene using HepaRG (AID 2283468); conditions: mRNA level, 48 h; actives raise or lower the signal
Outline: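 HepaRG cells plated 48 h, then exposed in duplicate for 48 h in serum-free induction medium to 8-point half-log series from 100 uM in 0.5% DMSO. ALPP mRNA by TaqMan qRT-PCR, normalized to ACTB/GAPDH/POLR2A; bidirectional fit versus DMSO.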

[17] = read-out: Bcl-2 (BAD) gene, BAD (gene 572); test: LTEA_HepaRG_BAD: Life Technologies and Expression Analysis (LTEA) Assay for Bcl-2 (BAD) gene using HepaRG (AID 2283469); conditions: mRNA level, 48 h; actives raise or lower the signal
Outline: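 Read-out: qRT-PCR of BAD mRNA, normalized to three housekeeping genes. Human HepaRG cultures got 48 h chemical exposure in 0.5% DMSO, duplicate eight-point half-log series topping at 100 uM. Gain or loss of signal fitted versus DMSO vehicle.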

[18] = read-out: Bcl-2 (BAX) gene, BAX (gene 581); test: LTEA_HepaRG_BAX: Life Technologies and Expression Analysis (LTEA) Assay for Bcl-2 (BAX) gene using HepaRG (AID 2283470); conditions: mRNA level, 48 h; actives raise or lower the signal
Outline: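 Human HepaRG cells treated in duplicate for 48 h across eight concentrations (max 100 uM, 0.5% DMSO); BAX expression measured by qRT-PCR.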

[19] = read-out: adenosine kinase (ADK) gene, ADK (gene 132); test: LTEA_HepaRG_ADK: Life Technologies and Expression Analysis (LTEA) Assay for adenosine kinase (ADK) gene using HepaRG (AID 2283471); conditions: mRNA level, 48 h; actives raise or lower the signal
Outline: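 ADK expression quantified by qRT-PCR, normalised to three housekeeping genes, after 48 h exposure of HepaRG cells to eight concentrations (top 100 uM, half-log steps, duplicate, 0.5% DMSO). Up- or down-regulation fitted relative to vehicle.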

[20] = CEETOX_H295R_TESTO: CeeTox H295R High-throughput Steroidogenesis Assay for Testosterone (TESTO) (AID 2283457); conditions: actives raise or lower the signal
Outline: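 H295R adrenal cells, passage ≤10, exposed to chemicals for 48 h. Testosterone in medium measured by MTBE extraction and HPLC-MS/MS against a 7-point standard curve. Bidirectional fit versus DMSO; MTT viability checked in the same wells.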

Measured: AC50

Broad substrate specificity ATP-binding cassette transporter ABCG2 (Homo sapiens), sequence (Q9UNQ0 whole entry, looked up): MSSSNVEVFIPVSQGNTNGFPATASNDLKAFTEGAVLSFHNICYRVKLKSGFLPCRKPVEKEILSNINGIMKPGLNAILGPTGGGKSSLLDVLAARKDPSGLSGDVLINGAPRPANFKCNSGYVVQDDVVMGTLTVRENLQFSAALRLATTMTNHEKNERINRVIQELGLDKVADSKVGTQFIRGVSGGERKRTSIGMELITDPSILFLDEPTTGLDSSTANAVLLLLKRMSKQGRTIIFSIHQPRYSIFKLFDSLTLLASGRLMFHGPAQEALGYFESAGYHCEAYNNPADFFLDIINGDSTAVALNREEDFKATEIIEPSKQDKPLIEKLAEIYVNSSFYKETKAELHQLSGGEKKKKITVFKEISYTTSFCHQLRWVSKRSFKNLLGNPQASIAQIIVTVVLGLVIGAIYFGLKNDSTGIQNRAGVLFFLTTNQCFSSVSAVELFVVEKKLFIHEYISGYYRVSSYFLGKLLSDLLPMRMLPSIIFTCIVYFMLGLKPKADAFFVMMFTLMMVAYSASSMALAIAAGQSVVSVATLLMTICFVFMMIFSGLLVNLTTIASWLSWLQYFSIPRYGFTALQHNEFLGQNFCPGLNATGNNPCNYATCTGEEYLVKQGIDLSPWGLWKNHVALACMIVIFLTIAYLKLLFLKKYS

O=C(c1ccc(OCCN2CCCCC2)cc1)c1c(-c2ccc(O)cc2)sc2cc(O)ccc12
inactive: [3] | [6] | [7] | [13] | [14] | [16] | [17] | [18]
active: [1] 50 µM | [2] 72.3 µM | [4] 65.4 µM | [5] 86 µM | [8] 72.7 µM | [9] 92.8 µM | [10] 50 µM | [11] 7.18 µM | [12] 84.8 µM | [15] 68.6 µM | [19] 67.7 µM

CC(=N[Si](C)(C)C)O[Si](C)(C)C
inactive: [20]

CC(C)(C)c1cccc(O)c1
inactive: [20]

COC(=O)c1ccc(C(=O)OC)cc1
active: [3] 65.1 µM
not listed: [20]
inactive: all other assays above

CC=CC(=O)C1=C(C)C=CCC1(C)C
inactive: [20]

C[C@]12CC[C@@H]3c4ccc(O)cc4CC[C@H]3[C@@H]1CC[C@@H]2O
active: [3] 66.1 µM | [8] 6.57 µM | [11] 50 µM | [12] 41.2 µM | [13] 3.03 µM
not listed: [20]
inactive: all other assays above

OCCCO
inactive: [20]

C#C[C@]1(O)CC[C@H]2[C@@H]3CCc4cc(O)ccc4[C@H]3CC[C@@]21C
not listed: [20]
inactive: all other assays above
